For 43 molecules, inhibition results are on record in PubChem BioAssay AID1645858 (Buhrlage Lab, Dana-Farber Cancer Institute and Novartis …, 2021).

About 330 (0.7%) of roughly 47,000 compounds were called active. Cut-off read from the data, not from the text of the source: active = inhibition above about 30%; inactive = the rest. This excerpt belongs to a sample that is enriched for actives.

This assay deals with OTU domain-containing protein 3 (Homo sapiens) (UniProt Q5T2D3). Description: inhibitors of human OTUD3 deubiquitinase (AID 1645858). As to conditions: purified OTUD3, Ub-rhodamine fluorescence, 2 h; at 25 µM; stronger effect = higher value.
Chain of OTU domain-containing protein 3 (Homo sapiens) (Q5T2D3 whole entry, looked up, the tested form may be a part): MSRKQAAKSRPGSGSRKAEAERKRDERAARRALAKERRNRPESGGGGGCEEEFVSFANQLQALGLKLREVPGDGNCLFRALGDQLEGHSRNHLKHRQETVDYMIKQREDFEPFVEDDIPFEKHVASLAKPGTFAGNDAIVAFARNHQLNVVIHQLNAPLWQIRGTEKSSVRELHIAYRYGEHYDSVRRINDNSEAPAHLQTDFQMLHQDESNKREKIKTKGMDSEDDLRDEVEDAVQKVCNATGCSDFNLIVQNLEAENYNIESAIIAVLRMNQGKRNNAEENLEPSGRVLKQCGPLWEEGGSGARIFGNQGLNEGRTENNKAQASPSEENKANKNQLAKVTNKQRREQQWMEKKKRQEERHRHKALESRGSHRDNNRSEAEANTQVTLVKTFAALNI
For the molecule `Cn1cc(C(=O)N2CCCCC2c2nc(N)ncc2-c2ccccc2)ccc1=O` (stereo not drawn), the inhibition is -2.37% (inactive).

As for `CCn1c(CN(C)C(=O)Nc2cccc(C)c2)nc2cc(C(=O)N(C)C)ccc21`, the inhibition is 10.5% (inactive).

As for `CC(=O)N1Cc2ccccc2CC2(CCN(Cc3cccnc3)CC2)C1`, the inhibition was 4.03% (inactive). Then `CCOc1ccccc1Oc1nnnn1-c1ccccc1`, with 23% (inactive); and `Cc1ccc(Sc2c(C)[nH]n(-c3ccccc3)c2=O)cc1`, with 7.8% (inactive); and `CCN1CCC(n2c(C(F)(F)F)nc3c(OC)cccc32)CC1`, with 5.17% (inactive). Then `CC(C)Nc1ncnc2c1c(C(=O)N1CCCC1)c1ccccn12`, with -56.8% (inactive); and `O=c1c(NCCCc2ccccc2)nccn1-c1ccc2c(c1)OCCO2`, with -4.73% (inactive). For the molecule `O=C(CCc1nnc2n(CCc3ccccc3)c(=O)c3ccccc3n12)N1CCOCC1`, the inhibition is 4.98% (inactive). With `COC(=O)c1ccc(NC(=O)CSc2nnc(C(C)Oc3ccccc3)n2C)cc1` (stereo not drawn), the inhibition is -2.47% (inactive).

`O=C(Cc1cc(=O)oc2cc(O)ccc12)N1CC[C@@]2(O)CCCC[C@H]2C1`: the inhibition is 1.08% (inactive). In the case of `O=S(=O)(c1cccc2cccnc12)N1CCN(C2CCCCC2)CC1`, the inhibition is -6.63% (inactive).

Regarding `Cc1nc(NC(=O)c2ccc(F)cc2Cl)sc1-c1ccccc1`, the inhibition was -3.32% (inactive). On to `CC(C)NC(=O)c1cccc(-c2noc(-c3ccccc3Br)n2)c1`, for which the inhibition was 0.0532% (inactive). The figure for `Cc1nn(-c2cccc(F)c2)c2c1c(C)c(CCC(=O)NCc1ccccn1)c(=O)n2C` is 8.09% (inactive). In the case of `N#Cc1ccc(NC(=O)Nc2cccn(Cc3ccccc3F)c2=O)cc1`, the inhibition is 37.7% (active). Then `CC(C)=CCc1cc(O)ccc1O`, with -3.32% (inactive); and `O[C@H]1[C@H](O)[C@H](Oc2cccc(F)c2)CC[C@H]1NCc1ccncc1`, with 15.2% (inactive); and `CNc1nc(N2CCCCCC2)nc(-n2cnc(SC)n2)n1`, with -0.432% (inactive). The figure for `COc1ccc(-c2ocnc2C(=O)NCc2ccc(OC)c(OC)c2)cc1` is -9.98% (inactive); for `C#CCOc1ccc2ccccc2c1CN1CCc2ccccc2C1` it is 14.8% (inactive). With `O=C(COc1cccc2ccc(N3CCC(Cc4ccccc4)CC3)nc12)NCc1ccc(F)cc1`, the inhibition was 36.2% (active). Then `COc1cccc(N2CCN(C(=O)c3sc4ncccc4c3-n3cccc3)CC2)c1`, with 15.3% (inactive); and `COc1ccc(N2CC(C(=O)OCC(=O)Nc3ccc(F)cc3)CC2=O)cc1` (stereo not drawn), with -3.39% (inactive); and `N#CCCN(C(=O)c1cc2c(s1)-c1ccc(Cl)cc1S(=O)(=O)C2)c1ccccc1`, with -4.41% (inactive). As for `CCC(Oc1ccccc1)C(=O)NCc1ccc2c(c1)OCO2` (stereo not drawn), the inhibition is 9.11% (inactive). For `COc1ccccc1N1CCN(C(=O)CSCc2ccccc2C)CC1`, the inhibition was -10.5% (inactive). On to `CCN1C(=O)C[C@@H](C(=O)NCc2nc(C)no2)[C@@H]1c1ccccc1C`, for which the inhibition is 1.87% (inactive). As for `Cn1cc(C2CCCN2C(=O)c2ccc(-n3cccn3)nc2)cn1` (stereo not drawn), the inhibition is -5.62% (inactive).

On to `CN1C[C@H]2CCN(S(=O)(=O)c3ccc(OC(F)(F)F)cc3)C[C@H]21`, for which the inhibition is 5.38% (inactive). The figure for `O=C(CSc1nnc(-c2ccncc2)n1Cc1ccccc1)Nc1cccc(Cl)c1` is -10.3% (inactive); for `NC(=O)c1ccc(NC(=O)Cc2cc(-c3ccc(Cl)cc3)on2)cc1` it is -10.7% (inactive). Then `CCCNC(=O)c1cc(N2CCCC2)n2nccc2n1`, with -68.7% (inactive). The figure for `CCCCCCSc1ncnc2c1sc1nc(-c3ccccc3)c3c(c12)CC(C)(C)OC3` is -6.83% (inactive). Turning to `Cc1ccc(NC(=O)N2CCCC2c2cc(C)on2)c(Cl)c1` (stereo not drawn), the inhibition is -2.99% (inactive). As for `O=C(O)CC1(CC(=O)Nc2ccc(Oc3ccccc3)cc2)CCCC1`, the inhibition was 15.9% (inactive). As for `CC(C)CNC(=O)C1CCN(c2cncnc2N2CCOCC2)CC1`, the inhibition was 0.599% (inactive).

`FC(F)(F)c1cc(N2CCCCC2)nc(-c2ccccn2)n1`: the inhibition was -3.6% (inactive). The figure for `CCN(CC)S(=O)(=O)c1ccc(C(=O)Nc2sc(C)c(C)c2C(N)=O)cc1` is -4.61% (inactive); for `CCn1nccc1C1CCCN1C(=O)C12CC3CC(CC(C3)C1)C2` (stereo not drawn) it is -2.13% (inactive).

With `CSc1ncnc2c1sc1nc(-c3ccccc3)c3c(c12)CC(C)(C)OC3`, the inhibition was 7.31% (inactive). Turning to `CC(C)=CCC(O)C1=CC(=O)c2c(O)ccc(O)c2C1=O` (stereo not drawn), the inhibition was 94.7% (active). The figure for `COCCN1[C@H]2CCN(Cc3ccccn3)CC[C@@H]2Oc2ccccc2S1(=O)=O` is 7.81% (inactive).

A word on the inhibition: it is the drop in the measured response relative to a control, in per cent.
